# Reference: PubChem BioAssay AID1159580 (chemical genetic matrix, 2015)
# Screen size: about 5,500 compounds; about 2,000 (36%) were called active. Another 18% or so got no clear call; they are omitted. The list shows a part of the results. A number with no mark means an inactive call. Cut-off read from the data, not from the text of the source: active = normalized growth mostly below about 0.91 (no sharp cut-off); inconclusive = no clear call, values can overlap the other calls; inactive = mostly above about 0.92.
# Test: chemical genetic growth profiling, strain panel (AID 1159580);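 note: tested at 20 µM; growth read once vehicle control cultures reached saturation at 30 °C; 1 = growth at the plate median or of vehicle wells; lower values mean less growth of the strain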
# Details: S. cerevisiae deletion strains, growth OD
# [1] = locus YAL013W, strain DEP1, active compounds read low
# [2] = locus YBR229C, strain ROT2, active compounds read low
# [3] = locus YCL061C, strain MRC1, active compounds read low
# [4] = locus YDL101C, strain DUN1, active compounds read low
# [5] = locus YDR150W, strain NUM1, active compounds read low
# [6] = locus YEL061C, strain CIN8, active compounds read low
# [7] = locus YGR078C, strain PAC10, active compounds read low
# [8] = locus YGR229C, strain SMI1, active compounds read low
# [9] = locus YHR030C, strain SLT2, active compounds read low
# [10] = locus YHR087W, strain rtc3, active compounds read low
# [11] = locus YJR043C, strain POL32, active compounds read low
# [12] = locus YJR075W, strain HOC1, active compounds read low
# [13] = locus YLR039C, strain RIC1, active compounds read low
# [14] = locus YLR058C, strain SHM2 (second series), active compounds read low
# [15] = locus YLR085C, strain ARP6, active compounds read low
# [16] = locus YLR262C, strain YPT6, active compounds read low
# [17] = locus YML094W, strain GIM5, active compounds read low
# [18] = locus YMR219W, strain ESC1, active compounds read low
# [19] = locus YMR263W, strain SAP30, active compounds read low
# [20] = locus YNL153C, strain GIM3, active compounds read low
# [21] = locus YNL298W, strain CLA4 (second series), active compounds read low
# [22] = locus YNL322C, strain KRE1, active compounds read low
# [23] = locus YNR030W, strain Alg12, active compounds read low
# [24] = locus YPL055C, strain LGE1, active compounds read low
# [25] = locus YPL241C, strain CIN2, active compounds read low
# [26] = locus YPR135W, strain CTF4, active compounds read low
# [27] = locus YMR307W, strain GAS1, active compounds read low
# [28] = locus YNL128W, strain TEP1, active compounds read low
# [29] = locus YAL040C, strain CLN3, active compounds read low
# [30] = locus YCL061C, strain MRC1 (second series), active compounds read low
# [31] = locus YDR363W, strain ESC2, active compounds read low
# [32] = locus YER002W, strain NOP16, active compounds read low
# [33] = locus YNL175C, strain NOP13, active compounds read low
# [34] = locus YNL197C, strain WHI3, active compounds read low
# [35] = locus YNL224C, strain SQS1, active compounds read low
# [36] = locus YOR083W, strain WHI5 (second series), active compounds read low
smiles,measurement,setting,value
O=C(NCCNc1ccc(C(F)(F)F)cc1[N+](=O)[O-])c1cccs1,normalized growth,[1],0.974
same,normalized growth,[2],0.972
same,normalized growth,[3],0.983
same,normalized growth,[4],0.93
same,normalized growth,[5],0.931
same,normalized growth,[6],0.948
same,normalized growth,[7],0.967
same,normalized growth,[8],0.974
same,normalized growth,[9],0.673 (active)
same,normalized growth,[10],0.973
same,normalized growth,[11],0.978
same,normalized growth,[12],0.998
same,normalized growth,[13],0.838
same,normalized growth,[14],0.967
same,normalized growth,[15],0.775 (active)
same,normalized growth,[16],0.915
same,normalized growth,[17],0.841 (active)
same,normalized growth,[18],0.982
same,normalized growth,[19],1.02
same,normalized growth,[20],0.976
same,normalized growth,[21],0.863
same,normalized growth,[22],0.988
same,normalized growth,[23],0.911
same,normalized growth,"locus YOL006C, strain TOP1, active compounds read low",0.778
same,normalized growth,[24],0.771 (active)
same,normalized growth,[25],1.13
same,normalized growth,[26],0.743
CC(O)CNc1ccc(C(F)(F)F)cc1[N+](=O)[O-] (stereo unspecified),normalized growth,[1],1.01
same,normalized growth,[2],1.01
same,normalized growth,[3],1.03
same,normalized growth,[4],1.03
same,normalized growth,[5],1.04
same,normalized growth,[6],0.997
same,normalized growth,[7],1.02
same,normalized growth,[8],0.993
same,normalized growth,[9],0.987
same,normalized growth,[10],1
same,normalized growth,[11],1.02
same,normalized growth,[12],1.04
same,normalized growth,"locus YKL190W, strain CNB1, active compounds read low",1.02
same,normalized growth,[13],1.08
same,normalized growth,[14],0.998
same,normalized growth,[15],0.989
same,normalized growth,[16],0.985
same,normalized growth,[17],0.947
same,normalized growth,[18],1
same,normalized growth,[19],1.02
same,normalized growth,[27],1.03
same,normalized growth,[28],1.02
same,normalized growth,[20],0.998
same,normalized growth,[21],1.05
same,normalized growth,[22],1
same,normalized growth,[23],0.999
same,normalized growth,[24],0.966
same,normalized growth,[25],1.01
same,normalized growth,[26],1.01
CCOC(=O)c1ncn2c1[C@@H]1CCCN1C(=O)c1cc(OC)ccc1-2,normalized growth,[29],0.938
same,normalized growth,[30],1.01
same,normalized growth,[31],1
same,normalized growth,[32],1.01
same,normalized growth,[8],1.05
same,normalized growth,[27],0.981
same,normalized growth,[33],1.04
same,normalized growth,[34],1.03
same,normalized growth,[35],1.01
same,normalized growth,[22],1.02
same,normalized growth,[36],1.04
same,normalized growth,[24],1.05
same,normalized growth,[25],1.01
CCCN(CCC)[C@@H]1CCc2cccc(O)c2C1,normalized growth,[29],1.04
same,normalized growth,[30],0.995
same,normalized growth,[5],0.989
same,normalized growth,[31],0.997
same,normalized growth,[32],0.977
same,normalized growth,[7],0.981
same,normalized growth,[8],1.07
same,normalized growth,[12],1.02
same,normalized growth,[19],1
same,normalized growth,[27],1.03
same,normalized growth,[20],0.953
same,normalized growth,[33],0.998
same,normalized growth,[34],0.974
same,normalized growth,[35],1
same,normalized growth,[36],1.01
same,normalized growth,[24],1.01
same,normalized growth,[25],1
CCCN(CCC)[C@H]1CCc2c(F)ccc(O)c2C1,normalized growth,[30],1
same,normalized growth,[31],1.01
same,normalized growth,[32],0.998
same,normalized growth,[8],1.02
same,normalized growth,[12],1.01
same,normalized growth,[27],0.993
same,normalized growth,[28],0.428 (active)
same,normalized growth,[34],0.979
same,normalized growth,[35],0.995
same,normalized growth,[36],1.01
same,normalized growth,[25],1
CCCN(CCC)[C@@H]1CCc2c(F)ccc(O)c2C1,normalized growth,[1],1.01
same,normalized growth,[29],1.01
same,normalized growth,[30],1.01
same,normalized growth,[5],0.983
same,normalized growth,[31],1.01
same,normalized growth,[32],1
same,normalized growth,[12],1.02
same,normalized growth,[19],1.01
same,normalized growth,[27],1
same,normalized growth,[34],0.992
same,normalized growth,[35],0.999
same,normalized growth,[36],1.01
same,normalized growth,[24],1.01
same,normalized growth,[25],1
